Rows were chosen to be rich in hits. Some 19% of all compounds tested hit in one or more screens of this group.
TGFb SMAD3 inh: TGF-b pathway inhibition; 410,000 compounds, 1.2% hits; HepG2 CAGA-GFP TGF-b/SMAD3 reporter, GFP fluorescence, 18 h; TGF-beta stimulated, 500 pg/mL final; Potency, µM (doses to about 46.1 µM), without a hit: at the highest dose activity, negative = inhibition, most hits filed as inhibitors; also: potency is read from the fitted curve at half-maximal effect; % is scaled to controls: 0 for no effect and ±100 for the full control effect; nearly all actives have a fitted effect of over 65% in size
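Per well, imaged GFP fluorescence of HEPG2 CAGA-GFP cells gives the signal; cells get compound, then TGF-beta (500 pg/mL final), 18 h at 37 degrees C; %Activity versus -TGF-beta and +DMSO controls.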
S-ASM inh: inhibitors of human secretory acid sphingomyelinase; placental ASM, HMU-PC fluorogenic substrate, 60 min; Potency, µM (series often up to 57.5 µM), without a hit: top-dose activity change, negative = inhibition, actives largely listed as inhibitors; 340,000 compounds, 0.006% hits; also: potency is read from the fitted curve at half-maximal effect
Target sequence (P17405 47-631 limits assumed): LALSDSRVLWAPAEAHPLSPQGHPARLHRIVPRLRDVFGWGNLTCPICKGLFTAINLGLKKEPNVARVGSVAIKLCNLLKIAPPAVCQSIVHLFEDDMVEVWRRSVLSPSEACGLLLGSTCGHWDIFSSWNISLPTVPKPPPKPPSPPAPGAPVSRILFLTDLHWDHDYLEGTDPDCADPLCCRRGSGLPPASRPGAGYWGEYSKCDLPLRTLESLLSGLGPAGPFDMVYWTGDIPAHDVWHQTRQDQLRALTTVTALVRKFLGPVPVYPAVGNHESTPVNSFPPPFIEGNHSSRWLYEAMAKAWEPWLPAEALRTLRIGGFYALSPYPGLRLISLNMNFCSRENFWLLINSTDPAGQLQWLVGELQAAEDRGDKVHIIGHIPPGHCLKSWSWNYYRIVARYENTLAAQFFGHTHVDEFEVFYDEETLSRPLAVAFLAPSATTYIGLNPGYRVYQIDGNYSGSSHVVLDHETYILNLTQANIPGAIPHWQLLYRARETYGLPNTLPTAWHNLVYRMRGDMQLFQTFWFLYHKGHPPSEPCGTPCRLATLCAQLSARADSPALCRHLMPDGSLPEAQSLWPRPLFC
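Steps: dispense placental human ASM, pin compound, wait 10 min at room temperature, add HMU-PC0 substrate at 9 uM final, incubate 60 min at 37 °C, add stop solution raising pH to 10, read fluorescence.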
HepG2 tox: kills HepG2 cells in TGF-b inhibitor counter-screen; AID 588856; HepG2 CAGA-GFP viability, ATP luminescence, 18 h; Potency, µM (top dose mostly 46.1 µM), for the others: at the top dose activity change, negative = cytotoxicity, actives largely listed as cytotoxic; 410,000 compounds, 0.76% hits; also: potency is read from the fitted curve at half-maximal effect
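HepG2 CAGA-GFP cells (1000/well, DMEM with 1% FBS) received compound, then TGF-beta at 500 pg/mL final, and were incubated 18 hours at 37 degrees C. Viability was read by CellTiter-Glo luminescence. Media-only wells were set as complete cell-killing and DMSO as no toxicity.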
IL-1B inflam inh: inhibitors of inflammasome signaling (IL-1 beta secretion); AID 743279; activity change, % at 57.5 µM; 360,000 compounds, 4.7% hits; THP-1 LPS/ATP IL-1B secretion, AlphaLISA, 16 h; hits give low values; in the data active = activity change below about -50%; inconclusive = mostly about -30% to -49%; also: % is scaled to controls: 0 for no effect and ±100 for the full control effect
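Secreted IL-1B measured by AlphaLISA bead assay after 16 h compound exposure of THP-1 cells; compounds (final up to 57.5 uM) added 1 h before LPS (250 ng/mL) and ATP (1.25 mM) stimulation; lower signal means less secretion.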
TDP1 cell noCPT: qHTS for Inhibitors of human tyrosyl-DNA phosphodiesterase 1 (TDP1): qHTS in cells in absence of CPT. 420,000 compounds, 15% hits. DT40 Tdp1-/- hTDP1 cells, no CPT, ATP luminescence, 48 h. Potency, µM (highest dose often 46.2 µM), inactives show at the top dose activity change, negative = growth inhibition, hits mostly inhibitors; also: potency is read from the fitted curve at half-maximal effect; % is scaled to controls: 0 for no effect and ±100 for the full control effect; nearly all actives have a fitted effect of over 55% in size
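Camptothecin absent (DMSO only). Human TDP1-complemented DT40 knockout cells, 400 cells/well, 37 °C for minimum 48 hr; ATP measured via CellTiter-Glo, 30 min dark incubation, luminescence.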
DT40 TDP1 CPT: DT40-hTDP1 cell growth loss with CPT; Potency, µM (doses to about 46.2 µM), for inactives: top-dose activity change, negative = growth inhibition, actives largely listed as inhibitors; chicken DT40 Tdp1-/-;hTDP1 cells + 20 nM CPT, ATP luminescence, 48 h; 420,000 compounds, 12% hits; also: potency is read from the fitted curve at half-maximal effect; % is scaled to controls: 0 for no effect and ±100 for the full control effect; nearly all actives have a fitted effect of over 55% in size
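Chicken DT40 Tdp1-/- cells complemented with human TDP1, 400 cells/well, exposed to compounds plus 20 nM camptothecin for at least 48 h at 37 C; viability read as ATP content by CellTiter-Glo luminescence.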
* marks the source's active call; other numbers are inactive results; i = inactive; ? = inconclusive; . = not tested or not shown; [ ] = another dose, or the depositor's remark. Unless noted, calls follow the shape of the dose curve; as a rule, active = well fitted curve in the direction sought with a large enough effect; inconclusive = small, poorly fitted or top-dose-only effect, or another doubt; inactive = no such curve, though single readings can be large; an effect the other way counts as inactive or inconclusive.

SMILES	TGFb SMAD3 inh	S-ASM inh	HepG2 tox	IL-1B inflam inh	TDP1 cell noCPT	DT40 TDP1 CPT
CC(C)Cn1cnc2c1c(=O)n(C)c(=O)n2C	3.0%	-0.2%	3.8%	-14.5	0.8%	5.8%
CCCCN(C)CCCNC(=O)Cn1ncc2c3ccccc3n(Cc3cccc(Cl)c3)c2c1=O	1.1%	.	-1.4%	.	?	?
Cc1ccc(C(=O)/C=C/c2c[nH]c3ccccc23)cc1	?	119.3%	-63.0%	-13.9	-18.0%	-8.6%
CC(C)(C)C(=O)Nc1sc2c(c1C#N)CCC2	26.2%	0.3%	5.8%	14.8	0.4%	-0.2%
COc1ccc(NC(=O)C2CCCN(C(=O)c3cnn(-c4ccc(F)cc4)c3-n3cccc3)C2)cc1 (configuration not stated)	-20.1%	.	8.8%	.	.	.
Cc1ccc(NC(=O)CN2C=NS(=O)(=O)c3ccccc32)cc1	2.0%	.	2.1%	.	-14.5%	-26.4%
CCC(CC)c1nn2c(=O)cc(COc3ccc(NC(=O)c4ccccc4Cl)cc3)nc2s1	-29.5%	.	-21.1%	.	2.31µM*	?
Nc1c2c(=O)[nH]c(O)cc2nn1-c1ccccc1	-5.4%	5.5%	-2.1%	35.9	?	-24.0%
CCOc1cc(C2Sc3ccccc3NC3=C2C(=O)c2ccccc23)ccc1O (configuration not stated)	-32.9%	.	-34.8%	.	?	?
COC(=O)C(NC(=O)c1ccco1)(Nc1cc(C)ccn1)C(F)(F)F (configuration not stated)	14.4%	1.3%	3.16µM*	8.8	-5.6%	-10.6%
O=C(CS(=O)(=O)c1ccc(F)cc1)N1CCN(c2ccccc2)CC1	-26.1%	.	-6.5%	8.7	-15.4%	-13.4%
N=NC(=O)c1ccccc1Nc1c(O)[nH]c2ccccc12	0.0%	-1.5%	-74.3%	-1.4	?	20.6µM*
O=C(O)CCC(=O)Nc1ccc(C(=O)OCC(=O)c2ccc(Cl)cc2Cl)cc1	6.8%	4.7%	0.6%	2.7	-7.5%	-0.9%
O=C(Nc1ccc(-c2nc3cc(NC(=O)c4ccc(Cl)cc4)ccc3o2)cc1)c1ccc(Cl)cc1	-2.3%	.	9.0%	.	4.11µM*	-0.4%
Cc1ccc(C)c(N(C(=O)c2snc(C(N)=O)c2N)C(C(=O)NCC2CCCO2)c2ccc(C)o2)c1 (configuration not stated)	?	i	-21.2%	-3.1	10.3µM*	16.4µM*
CCc1ccc(NC(=O)CSc2nc3ccccc3c(=O)n2CCCC(=O)NCCCN2CCOCC2)cc1	-29.6%	0.6%	-28.0%	-102.9*	?	-2.3%
S=C(NCCN1CCOCC1)N/N=C/c1cccs1	4.47µM*	2.2%	8.91µM*	-3.6	4.11µM*	18.4µM*
CC(=O)NCCNc1ncnc2ccc(-c3ccoc3)cc12	.	.	.	.	-15.3%	-12.5%
O=c1nc(N/N=C/c2ccccn2)cn[nH]1	5.7%	0.3%	-13.3%	159.5	5.17µM*	5.17µM*
CN1CCN(CCCNC(=O)c2ccc3nc(Cc4ccccc4)oc3c2)CC1	0.2%	.	9.8%	.	1.5%	5.0%
Cn1c2ccccc2c(=O)c2ccc(C#CC3(N)CCCCC3)cc21	?	i	-58.1%	-85.6*	13µM*	-96.0%
CCOC(=O)N1CCC(NC(=O)c2ccc3c(c2)N(Cc2ccc(Cl)cc2)C(=O)c2ccccc2S3(=O)=O)CC1	?	.	-8.3%	.	23.1µM*	?
CCOc1ccc(CCNC(=O)Cc2ccc(NC(=O)C3=C(C)OCCS3)cc2)cc1	-4.2%	0.0%	-4.2%	-1.3	?	?
CCN(C(=O)COC(=O)c1ccccc1SCC(=O)N1CCCC1)C1CCS(=O)(=O)C1 (configuration not stated)	-12.0%	9.0%	-19.4%	-7.7	-3.9%	-4.0%
CCOC(=O)C1=C(COC(=O)CCS(=O)(=O)c2ccc(C)cc2)NC(=O)NC1C (configuration not stated)	1.0%	10.1%	-6.3%	-80.1*	-23.9%	?
SMILES	TGFb SMAD3 inh	S-ASM inh	HepG2 tox	IL-1B inflam inh	TDP1 cell noCPT	DT40 TDP1 CPT
Cc1ccc(C(=O)Nc2ccc3c4c(cccc24)CC3)cc1[N+](=O)[O-]	-17.9%	-2.3%	-10.7%	-12.9	?	?
COc1ccc(-c2cc3nc(C)cc(-c4ccc(OC)cc4)n3n2)cc1	-27.3%	141.6%	-39.8%	38.0	?	?
Cc1cc(NC(=O)c2oc3c(c2C)-c2[nH]ncc2CC3)ccc1Br	?	.	-37.2%	.	18.4µM*	?
CCCCCCN1C[C@@H](O)[C@H](n2cc(C3CC3)nn2)C[C@@H]1c1ccc(OC)cc1	-0.6%	.	-18.2%	16.0	?	?
Cc1ccc(C(C(=O)NC2CCCC2)N(C(=O)Cc2cccs2)c2ccc(C)c(C)c2)o1 (configuration not stated)	?	-2.7%	-52.2%	-74.0*	22.4µM*	?
Cc1[nH]c2ccc(C(=O)OC(C)C(=O)NCc3ccccc3)cc2c1C (configuration not stated)	-1.9%	-8.5%	-24.8%	-56.5*	6.51µM*	13µM*
COc1ccc(C2C(=O)N(C3CCCCCC3)CC(=O)N2CCC2=CCCCC2)cc1 (configuration not stated)	-18.6%	.	-20.4%	.	14.6µM*	23.1µM*
CCOc1ccc(CCNC(=O)CCOc2cc(C)ccc2C)cc1OCC	0.2%	2.6%[11.5 µM]	-7.9%	-5.1	18.4µM*	?
N#Cc1nc(-c2cccc3ccccc23)oc1NCCN1CCCCC1	0.0%	i	22.4µM*	?	16.4µM*	18.4µM*
CN(NC(=O)c1cccc(Cl)c1)c1nc(-c2ccccc2)nnc1C(F)(F)F	?	-16.3%	5.4%	19.2	11.6µM*	18.4µM*
C/C(=N\Nc1nnc2c3ccccc3n(C)c2n1)c1ccc(C)o1	-28.1%	-7.0%	-19.9%	-65.2*	?	-18.1%
O=C(NCc1ccc(F)cc1)c1cc(C2CCCCN2S(=O)(=O)c2cccs2)on1 (configuration not stated)	-8.4%	.	-17.6%	22.5	?	-24.8%
COc1cccc2oc3ccc(C#CC4(N)CCCCC4)cc3c(=O)c12	?	171.7%	-76.4%	-97.1*	3.66µM*	7.31µM*

Screens as filed in PubChem.
